Test results from the supplement of paper PMC6992640.

Tested on: HCI03 (cells of an ER-positive luminal breast cancer xenograft)
Assay: cell viability (% of vehicle); higher = less cytotoxic
Details: 10 µM; 72 h
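Note: PDX cells carrying CMV promoter-driven luciferase, viability read as total photon flux per second by IVIS imaging following D-luciferin, vehicle control 0.1% DMSO.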

| Compound | cell viability |
| --- | --- |
| COC(=O)C(c1ccccc1Cl)N1CCc2sccc2C1.O=S(=O)(O)O (centres undefined) [Clopidogrel] | 115 |
| CC(C)(C)C(=O)C(Oc1ccc(Cl)cc1)n1ccnc1 (centres undefined) [Climbazole] | 115 |
| CCCN(CCC)CCc1cccc2c1CC(=O)N2.Cl [Ropinirole HCl] | 93.8 |
| CCCC(=O)Nc1ccc(OCC(O)CNC(C)C)c(C(C)=O)c1.Cl (centres undefined) [Acebutolol HCl] | 123 |
| O=C(O)C=Cc1ccccc1 [Cinnamic acid] | 108 |
| Nc1nc(=O)c2nc(CNc3ccc(C(=O)NC(CCC(=O)O)C(=O)O)cc3)cnc2[nH]1 (centres undefined) [Folic acid] | 118 |
| OCC(O)CN1CCN(c2ccccc2)CC1 (centres undefined) [Dropropizine] | 129 |
| CN(C)CCC(c1ccccc1)c1ccccn1.O=C(O)C=CC(=O)O (centres undefined) [Pheniramine Maleate] | 123 |
| CC(C)(C)c1cc(NC(=O)Nc2ccc(-c3cn4c(n3)sc3cc(OCCN5CCOCC5)ccc34)cc2)no1 [Quizartinib (AC220)] | 112 |
| O=c1nc[nH]c2c1ncn2C1CCC(CO)O1 (centres undefined) [Didanosine] | 139 |
| CC1(C)SC2C(NC(=O)Cc3ccccc3)C(=O)N2C1C(=O)[O-].[Na+] (centres undefined) [Penicillin G Sodium] | 105 |
| CCCCC(=O)N(Cc1ccc(-c2ccccc2-c2nnn[nH]2)cc1)[C@H](C(=O)O)C(C)C.CCOC(=O)[C@H](C)C[C@@H](Cc1ccc(-c2ccccc2)cc1)NC(=O)CCC(=O)O | 141 |
| Clc1ccc(COC(Cn2ccnc2)c2ccc(Cl)cc2Cl)c(Cl)c1 (centres undefined) [Miconazole] | 87.6 |
| O=C(O)[C@H](O)[C@@H](O)C(=O)O.c1cnc2cc3c(cc2n1)C1CNC[C@@H]3C1 [Varenicline Tartrate] | 128 |
| CN(C)CCC(c1ccc(Cl)cc1)c1ccccn1.O=C(O)C=CC(=O)O (centres undefined) [Chlorpheniramine Maleate] | 115 |
| Nc1nc(CC(=O)Nc2ccc(CCNCC(O)c3ccccc3)cc2)cs1 (centres undefined) [Mirabegron (YM178)] | 109 |
| CCCS(=O)c1ccc2nc(NC(=O)OC)[nH]c2c1 (centres undefined) [Albendazole Oxide] | 144 |
| C=C1C(CO)C(O)CC1n1cnc2c(=O)nc(N)[nH]c21.O (centres undefined) [Entecavir Hydrate] | 104 |
| Cc1ccccc1C(OCCN(C)C)c1ccccc1.O=C(O)CC(O)(CC(=O)O)C(=O)O (centres undefined) [Orphenadrine Citrate] | 130 |
| CCC(C)C(=O)OC1CC(C)C=C2C=CC(C)C(CCC3CC(O)CC(=O)O3)C21 (centres undefined) [Lovastatin] | 115 |

| Compound | cell viability |
| --- | --- |
| CN1CCC(=C2c3ccccc3CCc3sccc32)CC1.O=C(O)CC(O)C(=O)O [Pizotifen Malate] | 105 |
| COCCCOc1cc(CC(CC(N)C(O)CC(C(=O)NCC(C)(C)C(N)=O)C(C)C)C(C)C)ccc1OC.COCCCOc1cc(CC(CC(N)C(O)CC(C(=O)NCC(C)(C)C(N)=O)C(C)C)C(C)C)ccc1OC.O=C(O)C=CC(=O)O (centres undefined) [Aliskiren Hemifumarate] | 157 |
| CC(C)C(N)C(=O)OCCOCn1cnc2c(=O)nc(N)[nH]c21.Cl (centres undefined) [Valaciclovir HCl] | 128 |
| CC1CCOC2Cn3cc(C(=O)NCc4ccc(F)cc4F)c(=O)c(O)c3C(=O)N12 (centres undefined) | 110 |
| CC(S)C(=O)NCC(=O)O (centres undefined) [Tiopronin (Thiola)] | 109 |
| CCCCC(=O)OC1CCC2C3CCc4cc(O)ccc4C3CCC12C (centres undefined) [Estradiol valerate] | 122 |
| NC1CCCCC1N.O=C([O-])C(=O)[O-].[Pt+2] (centres undefined) [Oxaliplatin] | 108 |
| COc1cc(Nc2ncc3c(n2)-c2ccc(Cl)cc2C(c2c(F)cccc2OC)=NC3)ccc1C(=O)O [MLN8237 (Alisertib)] | 118 |
| C[N+](C)(CCOc1ccccc1)Cc1ccccc1.O=C(O)c1cc2ccccc2cc1[O-] [Bephenium Hydroxynaphthoate] | 127 |
| CCC(C(C)O)n1ncn(-c2ccc(N3CCN(c4ccc(OCC5COC(Cn6cncn6)(c6ccc(F)cc6F)C5)cc4)CC3)cc2)c1=O (centres undefined) [Posaconazole] | 78 |
| NC(=O)C1CCCc2c1[nH]c1ccc(Cl)cc21 (centres undefined) | 182 |
| Nc1cc(C(Cl)=C(Cl)Cl)c(S(N)(=O)=O)cc1S(N)(=O)=O [Clorsulon] | 108 |
| Nc1nc(=O)c2ncn(COC(CO)CO)c2[nH]1 [Ganciclovir] | 124 |
| CNNCc1ccc(C(=O)NC(C)C)cc1.Cl [Procarbazine HCl] | 90.5 |
| CC(=O)N1CCN(c2ccc(OCC3COC(Cn4ccnc4)(c4ccc(Cl)cc4Cl)O3)cc2)CC1 (centres undefined) [Ketoconazole] | 143 |
| COC(=O)C1=C(C)NC(C)=C(C(=O)OC(C)C)C1c1cccc2nonc12 (centres undefined) [Isradipine (Dynacirc)] | 118 |
| Br.CN1CCCC1Cc1c[nH]c2ccc(CCS(=O)(=O)c3ccccc3)cc12 (centres undefined) [Eletriptan HBr] | 108 |
| CCN(CC)CCOC(=O)C(c1ccccc1)c1ccccc1.Cl [Adiphenine HCl] | 129 |
| CCCN1CCCCC1C(=O)Nc1c(C)cccc1C.Cl.O (centres undefined) [Ropivacaine hydrochloride monohydrate] | 116 |
